Screening results from PubChem.
Ba/F3 V617F tox: reduce viability of Ba/F3 cells dependent on JAK2V617F. Ba/F3 EpoR-JAK2V617F viability, ATP luminescence. inhibition, % at 5.6 µM. 1.1% of 220,000 active;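 active means inhibition above the campaign mean plus 3 SD over all tested compounds, cut at about 24% in these data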;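 further: cytokine-independent growth of Ba/F3 cells driven by EpoR plus mutant JAK2; 0% = DMSO-treated cells and 100% = JAK inhibitor I control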
KLF5 inh: inhibitors of KLF5 expression. 0.23% of 290,000 active. DLD-1 KLF5 promoter-luciferase reporter, luminescence. AID 1700. inhibition, % at 5 µM;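 active means inhibition above a per-plate limit of that plate's mean compound inhibition plus 3 SD, cut at about 60% in these data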;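 further: 0% = DMSO wells and 100% = LY294002 at 200 µM; higher means less KLF5 promoter-driven luciferase light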
IEC-6 tox-1: counter-screen for KLF5 inhibitors: cytotoxicity in IEC-6 cells | IEC-6 cytotoxicity, luminescence viability | inhibition, % at 5 µM | 0.78% of 290,000 active | AID 1825;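 further: 0% = plate median of test compound wells and 100% = cytotoxic reference compound wells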
BaF3 tox: parental Ba/F3 viability inhibition as JAK2V617F counter-screen; CellTiter-Glo ATP luminescence; inhibition, % at 5.6 µM; 1.1% of 220,000 active; AID 1486;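 active means inhibition above a per-campaign cutoff, the mean inhibition of all tested compounds plus 3 SD, cut at about 27% in these data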;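 further: 0% = DMSO wells and 100% = JAK Inhibitor I control wells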
APP transl inh: APP translation inhibition; inhibition, % at 2 µM; SH-SY5Y APP 5'UTR-luciferase reporter, luminescence; 0.82% of 190,000 active;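 active means inhibition above a set limit, derived from the sample mean plus 3 SD, cut at about 45% in these data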
aSyn UTR inh: 5' untranslated region of α-synuclein, MLPCN primary screen | inhibition, % (tested at 7.5 µM) | AID 1813 | 0.82% of 300,000 active | alpha-synuclein 5'UTR reporter, inhibitor activity; in the data active means inhibition above about 60%;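 further: H4 neuroglioblastoma cells stably carrying SNCA 5'UTR luciferase fusion; 0% = DMSO wells and 100% = positive control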
KLF5 confirm: KLF5 inhibition, confirmation assay. shares compounds with KLF5 inh. inhibition, % at 4 µM. DLD-1 KLF5 promoter firefly luciferase reporter, luminescence. 79% of 610 active;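 active means inhibition above a set limit taken from the earlier primary screen, cut at about 63% in these data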;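 further: 0% = DMSO wells and 100% = LY294002 at 200 µM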
IEC-6 tox-2: counter-screen for KLF5 inhibitors: cytotoxicity in rat IEC-6 cells; IEC-6 rat intestinal cells, viability luminescence; inhibition, % at 4 µM; shares compounds with KLF5 inh; 56% of 610 active; in the data active means inhibition above about 23%;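 further: cells exposed to compounds for 48 hours before viability read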
IEC-6 cytotox cf: confirmation of cytotoxic compounds in rat IEC-6 intestinal epithelial cells. IEC-6 rat intestinal epithelial viability, luminescence. shares compounds with IEC-6 tox-1. AID 1907. 63% of 1,900 active. inhibition, % at 5 µM;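 further: 0% = vehicle and 100% = reference cytotoxic drug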
Numbers without * were called inactive; nt = no result given. Shown are actives, neighbours in structure and some others; about 2.2% of the full set was active somewhere. Unless noted, no stated cut-off is given here; in the data, active means inhibition above about 22%; inactive means the rest.

SMILES	Ba/F3 V617F tox	KLF5 inh	IEC-6 tox-1	BaF3 tox	APP transl inh	aSyn UTR inh	KLF5 confirm	IEC-6 tox-2	IEC-6 cytotox cf
CCOc1ccccc1/C=N/Nc1ccnc(=O)[nH]1	nt	-14.0	1.6	nt	nt	-9.9	nt	nt	nt
O=C(COC(=O)c1ccc2c(c1)C(=O)N(Cc1ccncc1)C2=O)Nc1cccc2ccccc12	6.0	0.5	-0.2	4.1	-6.6	6.8	nt	nt	nt
COc1cc(C(=O)N/N=C/c2sccc2C)cc(OC)c1OC	80.4*	70.2*	88.6*	84.5*	91.9*	114.1*	85.8*	63.0*	65.1*
O=C(NCc1ccccc1)c1nc(S(=O)(=O)Cc2ccccc2)ncc1Cl	nt	19.4	52.2*	nt	nt	50.6	nt	nt	24.2*
Cc1cc(NC(=S)N(CCCN2CCOCC2)Cc2ccco2)ccc1Cl	19.0	14.6	-3.0	13.9	6.5	-6.9	nt	nt	nt
CCn1c2ccccc2c2cc(NC(=O)c3cc(OC)c(OC)c(OC)c3)ccc21	87.2*	82.8*	91.7*	85.8*	7.5	-23.4	88.5*	86.0*	88.8*
O=C(CSc1nnc(CNC(=O)c2ccc(F)cc2)o1)NCc1ccc2c(c1)OCO2	nt	-10.4	-5.0	nt	nt	0.2	nt	nt	nt
O=C(Nc1nc2ccccc2[nH]1)c1ccccc1F	49.5*	75.8*	43.4*	46.1*	1.4	108.4*	74.6*	46.3*	56.8*
CC(=O)c1cccc(NC(=O)c2ccccc2N(Cc2ccccc2)S(C)(=O)=O)c1	nt	-35.5	6.5	nt	nt	6.7	nt	nt	nt
OC(COCc1ccco1)CN1CCN(C(c2ccccc2)c2ccccc2)CC1 (configuration not stated)	2.5	-31.0	6.8	4.1	-16.7	3.3	nt	nt	nt
CCOc1ncccc1C(=O)N1CCN(c2cccc(C)c2C)CC1	81.1*	73.3*	86.3*	81.4*	95.1*	-15.0	85.4*	59.5*	53.9*
Cc1ccccc1N=Nc1c(C)[nH]n(-c2ccccc2)c1=O	-1.0	-43.0	-0.9	6.0	6.7	nt	nt	nt	nt
CC(Oc1ccc(Br)cc1)C(=O)NC1CCN(Cc2ccccc2)CC1 (configuration not stated)	nt	nt	nt	nt	nt	14.1	nt	nt	nt
CCOc1ccc(-c2cc(N3C(=O)Nc4ccccc4N3O)n[nH]2)cc1	75.5*	68.7*	70.2*	77.2*	24.6	-6.8	2.0	18.8	2.2
COc1ccc2[nH]c3c(C)c4ccncc4c(C)c3c2c1	65.1*	74.8*	73.5*	59.9*	nt	109.3*	76.8*	59.0*	58.2*
Cc1c(C)c2ccc(OC(C)C(=O)NCCc3c[nH]c4ccccc34)cc2oc1=O (configuration not stated)	nt	-16.5	-1.4	nt	nt	5.9	nt	nt	nt
Cc1ccc(N(C)S(=O)(=O)c2c[nH]c3ccc([N+](=O)[O-])cc23)cc1	nt	-20.5	-3.2	nt	nt	7.9	nt	nt	nt
Cc1cc(OCC(=O)N2CCC(C(=O)O)CC2)c2c(C)cc(=O)oc2c1	nt	-20.8	-6.2	nt	nt	16.1	nt	nt	nt
CCN(CC)c1ccc(-c2nn3c(-c4ccccc4OC)nnc3s2)cc1	93.3*	79.9*	92.9*	87.1*	93.9*	82.5*	91.3*	72.0*	77.3*
COc1ccc(CNC(=O)C2CCN(S(=O)(=O)c3cccc4nonc34)CC2)cc1	nt	-10.9	-5.7	nt	nt	4.7	nt	nt	nt
COc1ccc2c(c1)C=C([C@@H]1C[C@H]3CN(c4ccccc4)C(=O)[C@]34CCCN14)CO2	98.6*	74.6*	87.0*	101.5*	-3.2	-24.2	-5.3	3.5	0.6
Cc1ccc(N2C(=O)c3cccc4c(N)ccc(c34)C2=O)c2cccnc12	92.3*	63.2*	86.5*	85.4*	nt	99.8*	90.4*	72.3*	73.9*
O=C(OCCN1CCCCC1)c1cccc(Cl)c1	nt	-19.8	-3.8	nt	nt	7.4	nt	nt	nt
CC1CCN(Cc2c(C(=O)N/N=C/c3ccccc3O)nnn2-c2nonc2N)CC1	nt	70.2*	47.2*	nt	nt	65.5*	85.1*	15.7	41.8*
COc1ccc(/C=C/C(=O)c2cc(F)ccc2OC(=O)c2ccccc2OC)cc1OC	3.1	69.9*	52.4*	10.1	88.7*	68.0*	84.2*	39.8*	41.4*
SMILES	Ba/F3 V617F tox	KLF5 inh	IEC-6 tox-1	BaF3 tox	APP transl inh	aSyn UTR inh	KLF5 confirm	IEC-6 tox-2	IEC-6 cytotox cf
CCOC(=O)c1[nH]c(C)c(C(=O)N2CCc3ccccc32)c1C	80.6*	77.0*	92.2*	84.9*	96.1*	89.7*	79.5*	62.5*	55.0*
C/C(=N\NC(=O)c1n[nH]c2c1CCC2)c1cccs1	72.2*	74.7*	81.3*	73.1*	nt	107.2*	70.7*	3.3	17.4
COC(=O)c1ccc(OC(=O)CS(=O)c2ccccc2[N+](=O)[O-])cc1 (configuration not stated)	3.1	-24.1	5.0	3.4	-4.5	-11.4	nt	nt	nt
CCC(C)(C)NC(=O)CN(Cc1ccc(F)cc1)C(=O)CCC(=O)Nc1ccccn1	nt	-6.2	7.7	nt	nt	-12.3	nt	nt	nt
CCCCS(=O)(=O)/C=C\C=C/S(=O)(=O)CCCC	100.7*	103.2*	101.9*	104.9*	97.7*	-8.6	91.8*	100.5*	40.5*
COc1ccccc1CNC(=O)C1CC2Cn3c(nc4cc(Cl)c(Cl)cc43)C2N1C (configuration not stated)	nt	nt	nt	nt	nt	-1.8	nt	nt	nt
Cc1c(/C=N\NC(=O)C2COc3ccccc3O2)c2ccccc2n1C (configuration not stated)	77.6*	74.3*	80.1*	75.7*	91.4*	102.0*	82.3*	75.5*	61.4*
O=C(Nc1ccccc1Oc1ccccc1)C1=COCCO1	nt	-13.7	-10.1	nt	nt	16.4	nt	nt	nt
CCOC(=O)c1ccc(-c2csc(NC(=O)CN3CCC(C)CC3)n2)cc1	nt	-23.2	-0.3	nt	nt	-47.9	nt	nt	nt
NNC(=O)c1[nH]c2ccccc2c1-c1ccccc1	nt	81.6*	95.0*	nt	nt	95.7*	0.0	1.4	11.3
COc1cc(-c2noc(C)c2/C=C/c2cccc([N+](=O)[O-])c2)cc(OC)c1OC	nt	64.2*	79.4*	nt	nt	69.2*	79.5*	54.5*	53.7*
CCC1CCc2sc(C(=O)N3CCCN(C)CC3)cc2C1 (configuration not stated)	nt	-37.9	6.2	nt	nt	-26.7	nt	nt	nt
COC(=O)C1CC23C=CCN4CCC5(c6ccccc6NC15C2C)C43 (configuration not stated)	nt	61.9*	87.6*	nt	nt	93.8*	78.6*	59.2*	59.2*
Cc1occc1C(=O)N/N=C/c1ccc(OCc2ccccc2)cc1	-0.2	-107.3	-10.2	-0.5	nt	-137.7	nt	nt	nt
